Most compounds without a hit are left out; they make up all but 1.7% or so of the library.
F508del corr: CFTR F508del correction in bronchial cells; CFBE cells, YFP halide quenching; stimulated with forskolin plus potentiator P3; % fluorescence drop versus neutral controls; activity (quench increase), % at 7.58 µM; 0.36% of 350,000 active;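 active means mean added fluorescence quench of at least 8% versus neutral control, with both replicates also reaching 8%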;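 further: cells transiently co-express mutant CFTR-F508del with the halide-sensitive YFP; corrector assay measuring rescue of mutant channel to the surface after 24 h compound exposure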
FGF22 binding-1: FGF22 (human) thermal shift binding; Q9HCT0; recombinant FGF22 thermal shift, SYPRO orange fluorescence; percent of sucrose octasulfate shift, DMSO zero; activity (Tm shift, normalised), % at 9.99 µM; 1.5% of 340,000 active; AID 651658;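 active means mean Tm shift, scaled 0 neutral to 100 positive control, at about 1.3% or above, every replicate too, limit read from the data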
Target sequence (Q9HCT0 whole entry, looked up): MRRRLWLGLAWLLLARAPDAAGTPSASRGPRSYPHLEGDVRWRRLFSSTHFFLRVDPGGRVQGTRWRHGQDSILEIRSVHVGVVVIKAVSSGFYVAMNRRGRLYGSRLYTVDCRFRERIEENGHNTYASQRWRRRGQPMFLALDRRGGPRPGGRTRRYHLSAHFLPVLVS
Vif inh: blocks HIV Vif function. AID 602346. 0.35% of 340,000 active. HEK293T cells, Vif self-association by quenched fluorescence, imaging, 24 h. inhibition, % at 7.49 µM; in the data active means inhibition above about 50%, passing the limit was not always enough
FGF22 binding-2: FGF22 (human) binding in thermal shift | AID 720646 | 2% of 1,000 active | shares compounds with FGF22 binding-1 | thermal shift activity, °C (ΔTm) at 38 µM | recombinant FGF22 thermal shift, SYPRO orange fluorescence;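 active means fitted rise in melting shift crosses a set limit at or below the top valid dose tested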
SYPRO no-protein: counter-screen for FGF22 binders: compound-only thermal shift, no protein; shares compounds with FGF22 binding-1; compound-only SYPRO orange thermal shift counter-screen; AC50, µM (highest dose often 38 µM); 2% of 1,000 active; AID 743019;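 active means rising signal whose fitted curve reaches the 0.54 level within the top valid dose, showing a melting point, actives reach about 13 µM in these data; inactive means the rest, including activity in the opposite direction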; further: value is where the raw curve crosses a fixed level and not half-maximal
* hit, by the source's call; [ ] = another dose, or the depositor's remark.

Cc1ccc(C)c(N2CCN(C(=O)Cn3cccc3)CC2)c1 was read as Vif inh 4.2.
Screening C[C@@H]1CN([C@@H](C)CO)C(=O)c2cccc(NC(=O)Nc3ccc(C(F)(F)F)cc3)c2O[C@H]1CN(C)C(=O)Nc1ccccc1 returned F508del corr 1.6 and FGF22 binding-1 -0.2.
For CCS(=O)(=O)NCCNc1ccc([N+](=O)[O-])cc1 the results were F508del corr -2.8, FGF22 binding-1 1.5*, Vif inh 5.0, FGF22 binding-2 -0.069 and SYPRO no-protein inactive.
O=S1(=O)c2ccc(Br)cc2N2CCC[C@@H]2CN1Cc1ccc(Cl)cc1 was read as F508del corr 0.4, FGF22 binding-1 -0.3 and Vif inh -4.2.
OCCN(Cc1cccnc1)Cc1ccccn1 was read as F508del corr 0.1, FGF22 binding-1 -0.2 and Vif inh 1.3.
O=C(NCC[C@@H]1CC[C@@H](NS(=O)(=O)c2ccccc2)[C@@H](CO)O1)c1ccc2c(c1)OCO2 was read as F508del corr 0.7, FGF22 binding-1 1.4*, FGF22 binding-2 -0.103[42 µM] and SYPRO no-protein inactive.
Screening O=C(c1cccc(NC2=NC3CS(=O)(=O)CC3S2)c1)N1CCN(c2ncccn2)CC1 (configuration not stated) returned F508del corr -4.9, FGF22 binding-1 12.0*, Vif inh -3.0, FGF22 binding-2 -0.247 and SYPRO no-protein inactive.
C[C@@H]1CN([C@H](C)CO)C(=O)c2cc(NC(=O)Cc3ccccc3)ccc2O[C@H]1CN(C)S(C)(=O)=O was read as F508del corr 0.4 and FGF22 binding-1 0.1.
Screening CCOc1cc(-c2nc(C)c(C(C)=O)n2O)ccc1OCC(=O)Nc1ccc(F)cc1 returned F508del corr 1.0, FGF22 binding-1 2.7*, Vif inh -2.4, FGF22 binding-2 -0.026 and SYPRO no-protein inactive.
`CCCC(=O)Nc1ccc2c(c1)OC[C@H](C)N(Cc1ccc(-c3ccccn3)cc1)C[C@@H](C)[C@@H](OC)CN(C)C2=O` gave F508del corr -2.2 and FGF22 binding-1 0.0.
Screening COc1ccc(-c2cc(C(=O)Nc3ccc(OC)c(OC)c3)no2)cc1 returned F508del corr 2.7, FGF22 binding-1 0.2 and Vif inh -3.9.
`CCOC(=O)Nc1c(Cl)[nH]c(=O)n(C)c1=O` gave F508del corr 2.2, FGF22 binding-1 0.2 and Vif inh 15.6.
For CCOc1ccc(N=C2SCCCN2C(=O)c2c(CC)noc2C)cc1 the results were F508del corr 3.9 and FGF22 binding-1 0.5.
`CC(C)CC(=O)Nc1ccc(C(=O)CN2C(=O)NC3(CCOc4ccccc43)C2=O)cc1` (configuration not stated) gave F508del corr 1.6, FGF22 binding-1 1.9*, FGF22 binding-2 -0.156 and SYPRO no-protein inactive.
For CCCC1=[N+](CC(=O)c2ccccc2)CCn2cccc21 the results were Vif inh -0.6.
C[C@@H]1CN([C@H](C)CO)C(=O)c2cc(C#CC3(O)CCCC3)cnc2O[C@H]1CN(C)C(=O)Cc1ccncc1 was read as F508del corr 3.7 and FGF22 binding-1 -0.1.
Cc1noc(C)c1NC(=O)N(C)C[C@@H]1OCCCC[C@@H](C)Oc2ccc(NS(=O)(=O)c3ccc(Cl)cc3)cc2C(=O)N([C@H](C)CO)C[C@@H]1C was read as F508del corr -0.7.
For O=C(O)c1ccccc1NS(=O)(=O)c1ccc2ccccc2c1 the results were F508del corr 3.0, FGF22 binding-1 1.6*, Vif inh 21.5, FGF22 binding-2 -0.049 and SYPRO no-protein inactive.
`O=C1C(Cl)=C(NS(=O)(=O)c2ccc([N+](=O)[O-])cc2)C(=O)c2ccccc21` gave F508del corr 0.5, FGF22 binding-1 1.9*, Vif inh 2.3, FGF22 binding-2 0.127 and SYPRO no-protein inactive.
Oc1cccc(-n2nnnc2SCc2ccccc2F)c1 was read as F508del corr -1.5, FGF22 binding-1 -0.4 and Vif inh 17.1.
Screening Cc1nn(CC(=O)Nc2nccs2)c(C)c1[N+](=O)[O-] returned F508del corr 3.3, FGF22 binding-1 -0.1 and Vif inh -15.6.
Screening CO[C@H](CN(C)S(=O)(=O)c1ccccc1)[C@@H](C)CN(Cc1ccccc1Cl)[C@H](C)CO returned F508del corr 3.4 and FGF22 binding-1 0.4.
Screening O=C(Nc1nc(=O)n(C(=O)C2CC2)s1)c1ccccc1 returned F508del corr -1.7, FGF22 binding-1 2.2*, Vif inh -3.7, FGF22 binding-2 -0.028 and SYPRO no-protein inactive.
CCCN(CCC)CC(C)(C)NS(=O)(=O)c1ccc(Cl)cc1 was read as F508del corr 6.2, FGF22 binding-1 1.4*, Vif inh -2.0, FGF22 binding-2 -0.022 and SYPRO no-protein inactive.
CC(C)C#Cc1ccc2c(c1)O[C@H](CN(C)Cc1cncnc1)[C@@H](C)CN([C@H](C)CO)S2(=O)=O was read as F508del corr 2.0 and FGF22 binding-1 0.0.
Screening O=C(Nc1ccccc1)Nc1ccc2c(c1)[C@H]1C[C@H](CC(=O)N3CCCCC3)O[C@@H](CO)[C@H]1O2 returned F508del corr -0.4 and FGF22 binding-1 0.2.
COc1cccc(NC(=O)CN(C)C(=O)c2ccc(N3CCOCC3)c([N+](=O)[O-])c2)c1 was read as F508del corr -2.2, FGF22 binding-1 -0.1 and Vif inh 5.4.
O=C(Nc1ccccc1Cl)N1[C@H](CO)[C@@H]2c3ccccc3NC[C@@H]21 was read as F508del corr -2.4, FGF22 binding-1 1.6*, FGF22 binding-2 0.068 and SYPRO no-protein inactive.
Screening COc1ccc(OCCSc2nc3ccccc3c(=O)[nH]2)cc1 returned Vif inh -1.5.
`NS(=O)(=O)c1ccc(CCNC(=S)NC2CCCC2)cc1` gave F508del corr 1.9, FGF22 binding-1 0.4 and Vif inh -3.5.
Cc1ccc(-c2cc(C(=O)N/N=C/c3ccco3)n[nH]2)s1 was read as Vif inh 3.5.
Cc1cccc(C(=O)NNC(=O)c2ccc(NS(=O)(=O)c3cccs3)cc2)c1C was read as F508del corr 1.3, FGF22 binding-1 1.9*, Vif inh -2.8, FGF22 binding-2 -0.09 and SYPRO no-protein inactive.
Screening O=C(Cc1ccccc1)N1CC[C@@H]2[C@@H](CO)Nc3ccc(Br)cc3[C@@H]21 returned F508del corr -0.2 and FGF22 binding-1 0.4.
